This is a sample that favours compounds with a hit; in the whole collection about 2.3% have one here.
PP1 counter – counter-screen for PP5 inhibitors: inhibitors of human PP1-alpha; inhibition, % at 6.7 µM; purified PP1alpha, OMFP fluorescence; actives 0.9% (n = 320,000);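 active means inhibition above the mean inhibition of all tested compounds plus 3 SD, computed separately for each screening campaign, cut at about 15% in these data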
Target sequence (P62136 whole entry, looked up): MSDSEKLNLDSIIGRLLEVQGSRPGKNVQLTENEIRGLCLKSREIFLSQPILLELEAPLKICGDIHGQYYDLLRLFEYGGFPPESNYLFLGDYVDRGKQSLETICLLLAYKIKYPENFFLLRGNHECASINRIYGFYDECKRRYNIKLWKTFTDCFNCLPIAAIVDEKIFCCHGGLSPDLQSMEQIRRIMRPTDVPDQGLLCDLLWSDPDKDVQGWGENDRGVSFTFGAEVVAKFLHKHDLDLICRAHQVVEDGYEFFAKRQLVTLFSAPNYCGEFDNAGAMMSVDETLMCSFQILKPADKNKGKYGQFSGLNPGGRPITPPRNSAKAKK
MsrA inhibitor – inhibitors of bovine MsrA; purified bovine MsrA, absorbance read-out; inhibition, % at 15.5 µM; actives 0.75% (n = 360,000);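 further: 0% = vehicle wells with enzyme and 100% = reference inhibitor wells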
ZTA counter – counter-screen for EBNA-1 inhibitors: inhibitors of Epstein-Barr virus ZTA. ZTA-DNA binding, fluorescence polarization. inhibition, % at 11 µM. actives 0.15% (n = 320,000); in the data active means inhibition above about 33%
Target sequence (P03206 whole entry, looked up): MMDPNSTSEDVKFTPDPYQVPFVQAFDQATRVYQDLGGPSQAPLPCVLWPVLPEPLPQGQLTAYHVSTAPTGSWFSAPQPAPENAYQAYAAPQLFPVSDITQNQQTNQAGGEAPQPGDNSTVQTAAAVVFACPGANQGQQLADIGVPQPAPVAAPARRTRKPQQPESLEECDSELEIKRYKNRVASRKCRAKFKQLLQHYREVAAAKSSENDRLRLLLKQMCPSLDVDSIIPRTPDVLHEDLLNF
PP5 inh – inhibitors of human protein phosphatase 5 (PP5); inhibition, % at 6.7 µM; purified PP5c, OMFP substrate fluorescence; actives 0.18% (n = 320,000);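 active means inhibition above the campaign's mean inhibition across all tested compounds plus 3 SD, cut at about 9.5% in these data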;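 further: 0% = DMSO only and 100% = 100 µM cantharidin control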
EBNA-1 inhibitor – blocks EBNA-1 binding to DNA. AID 1950. inhibition, % at 14.8 µM. actives 0.34% (n = 300,000). EBNA-1 DNA binding, fluorescence polarization; in the data active means inhibition above about 28%
bovine MsrA act – bovine methionine sulfoxide reductase A activation; purified bovine MsrA, absorbance read-out; activation, % at 10.6 µM; actives 0.3% (n = 360,000); in the data active means activation above about 7.5%;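 further: 0% = vehicle and 100% = reference activator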
PP1 inh confirm – human PP1 phosphatase inhibition, confirmation; AID 2358; shares compounds with PP1 counter; actives 52% (n = 1,900); purified PP1alpha, OMFP substrate fluorescence; inhibition, % at 6.7 µM;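 active means mean PP1 inhibition above a set limit taken from the earlier primary screen, cut at about 15% in these data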
PP5 counter – PP5 phosphatase inhibition, counter-screen for PP1 inhibitors; actives 4% (n = 1,900); inhibition, % at 6.7 µM; shares compounds with PP1 counter; purified PP5c, OMFP fluorescence;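 active means mean PP5 inhibition over triplicate wells above about 9.5% taken from the earlier PP1 screen, limit read from the data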
MsrA act confirm – confirmation of bovine methionine sulfoxide reductase A activators; AID 602270; activation, % at 10.6 µM; purified bovine MsrA, absorbance read-out; shares compounds with bovine MsrA act; actives 12% (n = 1,000); in the data active means activation above about 4%;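 further: enzyme coupled to thioredoxin and thioredoxin reductase with NADPH; 0% = vehicle wells and 100% = reference activator wells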
MsrA inh confirm – confirmation of bovine MsrA inhibitors; shares compounds with MsrA inhibitor; purified bovine MsrA, absorbance read-out; inhibition, % at 15.5 µM; actives 41% (n = 2,300); AID 651822;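 further: coupled to thioredoxin reductase with NADPH and selenocystamine and DMSO as substrate; 0% = vehicle only and 100% = full effect of reference inhibitor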
An asterisk follows results filed as active; · = no result shown. Unless noted, no stated cut-off is given here; in the data, active means inhibition above about 4.5%; inactive means the rest.

SMILES	PP1 counter	MsrA inhibitor	ZTA counter	PP5 inh	EBNA-1 inhibitor	bovine MsrA act	PP1 inh confirm	PP5 counter	others
CCN(CC)c1ccc(/C=N/NC(=O)Cc2nnc(NC(=O)Nc3ccccc3)s2)cc1	20*	5.5*	-8	1	5	-8	25*	-3	MsrA inh confirm=4
COc1cc2c(cc1OC)-c1cc(NCc3ccccn3)nc(=O)n1CC2	20*	3	6	7	-14	-4	21*	0
C[n+]1c(-c2ccccc2)cc2c(=Cc3ccc([N+](=O)[O-])cc3)c3ccccc3n21	·	11*	·	·	·	20*	·	·	MsrA act confirm=17*;MsrA inh confirm=0
N#Cc1ccccc1NC(=O)CSc1nnc(-c2ccncc2)o1	33*	2	-13	3	-3	-3	-2	-2
CNc1ccc(/C=C(\CCC(=O)O)c2nc3ccccc3s2)cc1[N+](=O)[O-]	32*	4.8*	-24	1	-5	-6	24*	-5	MsrA inh confirm=5.4*
Cc1ccc(NC(=O)CCNS(=O)(=O)c2cccc3nsnc23)cc1F	-4	0	6	0	7	0	·	·
COc1cc(/C=N/Nc2ccc(C(F)(F)F)cn2)ccc1O	2	3	5	5	-12	-1	·	·
CCOc1ccc(C2C(C(=O)c3ccco3)=C(O)C(=O)N2CCCn2ccnc2)cc1 (configuration not stated)	·	2	·	·	·	3	·	·
O=c1/c(=C/c2ccccn2)sc2n1CN(c1ccccc1)CN=2	-2	4.8*	9	-1	8	-5	·	·	MsrA inh confirm=4
O=[N+]([O-])c1ccc(O)c(C=Nc2cccc3ccccc23)c1	1	2	0	4	0	0	·	·
Oc1c(CN2CCN(c3ccccn3)CC2)cc(Cl)c2cccnc12	26*	·	12	3	-5	-5	30*	-5
O=C(OCc1nnc(-c2ccccc2)o1)c1ccc([N+](=O)[O-])s1	-5	9.3*	0	4	·	18*	·	·	MsrA act confirm=24*;MsrA inh confirm=7.2*
CC1CC(C)CN(CC(O)COCc2ccccc2F)C1 (configuration not stated)	39*	-1	11	-2	13	-2	-4	-5
Cc1cccc(N2C(=O)C(O)=C(C(=O)c3cccs3)C2c2ccccc2)n1 (configuration not stated)	4	0	-3	-2	8	-2	·	·
O=c1c2ccccc2nc(/C=C/c2ccc3c(c2)OCO3)n1CCCO	·	·	·	·	·	-2	·	·
C=CCN1C(=O)c2ccccc2C1(O)Cc1ccccc1 (configuration not stated)	1	0	-9	1	0	11*	·	·	MsrA act confirm=-4
Cc1cc(C)c(S(=O)(=O)NC2CCN(Cc3ccccc3)CC2)c(C)c1	-4	0	6	4	3	-2	·	·
O=C(N/N=C/c1ccc([N+](=O)[O-])o1)c1ccc2c(c1)OCO2	·	2	·	·	·	-2	·	·
COc1cccc(/C=N/Nc2ncnc(Cl)c2N)c1O	26*	5.7*	9	-1	-1	-7	32*	-2	MsrA inh confirm=5.2*
NN(CCO)C(=S)Nc1ccc(Cl)cc1	4	1	12	0	-8	-9	·	·
Cc1cc(C(=O)Nn2c(-c3ccc(Br)cc3)nc3ccccc3c2=O)ccc1[N+](=O)[O-]	0	1	-14	2	-12	-4	·	·
CCNC(=S)N/N=C/c1cccs1	37*	5.5*	-2	-2	9	-4	-3	-5	MsrA inh confirm=3
COc1cc([N+](=O)[O-])cc(/C=N/NC(=O)CSc2ccccn2)c1O	21*	3	-5	0	-1	-3	24*	-6
COC(=O)c1cc2c(c3c4cc(C)ccc4n(S(=O)(=O)c4cccc(C)c4)c13)C(=O)N(Cc1ccc(N(C)C)cc1)C2	·	1	·	·	·	·	·	·
O=c1cc(O)nc(SCc2ccccc2)n1-c1ccc(Cl)cc1	21*	0	5	1	2	2	4	-2
SMILES	PP1 counter	MsrA inhibitor	ZTA counter	PP5 inh	EBNA-1 inhibitor	bovine MsrA act	PP1 inh confirm	PP5 counter	others
CCOC(=O)c1cnc(Nc2nc3ccccc3o2)nc1CSc1nnc(C)s1	-4	1	-6	-1	-8	15*	·	·	MsrA act confirm=1
O=C(c1ccc(F)cc1)N(c1ccccn1)C1CCCCC1	-1	1	10	-2	12	-2	·	·
O=C(CNC(=O)c1ccccc1F)NCCOc1ccccc1Cl	-2	1	-15	0	-1	-11	·	·
O=[N+]([O-])c1ccc(NCCNS(=O)(=O)c2ccccc2)cc1	-1	0	1	2	-1	-4	·	·
CCCCOc1ccccc1C1NC(=O)NC(C)=C1C(=O)OCc1ccco1 (configuration not stated)	13	1	7	2	0	8.9*	·	·	MsrA act confirm=0
CCN(CC)c1ccc(-c2sc(Nc3ccccc3)n[n+]2-c2ccc(F)cc2)cc1	17*	3	3	4	5	17*	·	·	MsrA act confirm=4.0*
O=C(CC1C[C@H](C(=O)N2CCOCC2)[C@@]2(CCC3CCCC3)c3[nH]c4ccccc4c3CCN2C1=O)NCc1cccc(C(F)(F)F)c1 (some centres not stated)	·	-1	·	·	·	-3	·	·
O=C(CCc1nc(-c2ccccc2F)no1)NC1CCCCC1	-7	0	17	-1	7	1	·	·
Cc1ccc(S(=O)(=O)Nc2ccc3c(c2)C(=O)c2ccccc2-3)cc1	·	0	·	·	·	-3	·	·
CS(=O)(=O)N1CCN(C(=O)c2ccc(Cl)s2)CC1	-3	-1	-2	-1	-2	16*	·	·	MsrA act confirm=-1
O=C(Cn1cc[n+](CC(=O)c2ccccc2)c1)c1ccccc1	4	-2	-22	2	-3	-4	·	·
Cc1cc2oc(=O)cc(-c3cc4ccccc4o3)c2cc1O	24*	6.5*	-7	0	-2	-4	21*	-1	MsrA inh confirm=4
CN1CCC(Oc2ccccc2Sc2ccccc2)CC1	1	0	5	3	0	-9	·	·
CCCCOc1ccc(C2C(C(=O)c3ccc(C)o3)=C(O)C(=O)N2Cc2ccco2)cc1 (configuration not stated)	33*	0	9	2	6	0	30*	-3
